From PubChem BioAssay
Activity calls are given as the source filed them.

Experiments:
Albumin (Bos taurus) = Albumin (Bos taurus) (UniProt P02769); experiment: bovine serum albumin binders on microarray, profiling panel, artefact control for SMM control protein annotation, biochemical, small-molecule microarray, Alexa647 label, 635/667 nm fluorescence (AID 1118); settings: BSA-A647 binding, fluorescence 635 nm, higher = more signal;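 note: score merges 667 nm emission intensity and signal-to-noise per printed compound spot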
[1] = small-molecule microarray binders of probe aXIP, primary screen, biochemical, NeuroSMM set, 635/667 nm fluorescence (AID 1119); settings: higher = more signal, called active from +8 up or from −8 down;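 note: probe is the protein aXip251-270 applied at 1 µg/mL to compound-printed slides; binding of probe to printed compounds measured as 667 nm fluorescence plus signal to noise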
[2] = small-molecule binders of probe aNOTCH3, primary screen, biochemical, small-molecule microarray, 635/667 nm fluorescence (AID 1120); settings: higher = more signal;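 note: probe is a biotin-tagged antibody raised against NOTCH3 rather than NOTCH3 protein; score merges spot fluorescence near 667 nm with spot signal to noise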
[3] = small-molecule binders of probe aNOTCH2, primary screen, biochemical, small-molecule microarray, 635/667 nm fluorescence (AID 1121); settings: higher = more signal;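 note: score merges feature fluorescence read at 667 nm with its signal to noise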
[4] = target: Carbonic anhydrase 2 (Homo sapiens) (UniProt P00918); experiment: CAII small-molecule binders, profiling panel, biochemical, small-molecule microarray, Alexa647-labelled CAII (AID 1122); settings: CAII-A647 binding fluorescence, higher = more signal
[5] = COS7 lysate on small-molecule microarray, probe aHis, 635 nm (AID 1123); settings: COS7 cell lysate, fluorescence, higher = more signal;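 note: z-score combines 667nm fluorescence intensity with signal-to-noise per printed compound spot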
[6] = compound binding in COS7 lysate, probe aLAP1, primary screen, cell lysate, small-molecule microarray (AID 1124); settings: probe aLAP1, fluorescence, higher = more signal;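 note: lysate comes from COS7 cells expressing LAP1 and is applied at 0.3 µg/mL; score merges spot fluorescence near 667 nm with signal-to-noise over triplicate slides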
Sam68 (KHDRBS1) = experiment: Sam68 small-molecule binders, primary screen, biochemical, small-molecule microarray, 635 nm fluorescence (AID 1125); settings: small-molecule microarray binding, higher = more signal;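 note: score merges 667 nm channel intensity with signal to noise over triplicate slides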
[7] = tested on: Chordin-like protein 2 (CHRDL2); experiment: CHRDL2 small-molecule binders, primary screen, biochemical, small-molecule microarray, 635 nm fluorescence (AID 1126); settings: small-molecule microarray binding, fluorescence 635 nm; higher = more signal;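 note: printed compound slides probed with Chrdl2 protein at 4 µg/mL for 1 h at 4 C; score merges 667 nm emission intensity with signal to noise over three replicate slides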
[8] = target: Concanavalin-A (Canavalia ensiformis) (UniProt P02866); experiment: ConA small-molecule binders, primary screen, artefact control for SMM control protein annotation, biochemical, small-molecule microarray, Alexa647 label, 635 nm (AID 1127); settings: ConA-A647 binding fluorescence, higher = more signal;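 note: z combines 667 nm emission intensity with signal-to-noise across three replicate slides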
Chain of Concanavalin-A (Canavalia ensiformis) (P02866 whole entry, looked up): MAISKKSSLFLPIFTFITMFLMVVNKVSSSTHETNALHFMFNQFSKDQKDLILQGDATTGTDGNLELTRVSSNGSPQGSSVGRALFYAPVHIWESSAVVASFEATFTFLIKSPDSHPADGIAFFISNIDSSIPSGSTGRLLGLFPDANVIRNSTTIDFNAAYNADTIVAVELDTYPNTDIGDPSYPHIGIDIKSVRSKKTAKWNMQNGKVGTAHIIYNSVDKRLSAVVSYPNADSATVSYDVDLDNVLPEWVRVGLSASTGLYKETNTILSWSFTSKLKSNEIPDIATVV

Chain of Albumin (Bos taurus) (P02769 whole entry, looked up): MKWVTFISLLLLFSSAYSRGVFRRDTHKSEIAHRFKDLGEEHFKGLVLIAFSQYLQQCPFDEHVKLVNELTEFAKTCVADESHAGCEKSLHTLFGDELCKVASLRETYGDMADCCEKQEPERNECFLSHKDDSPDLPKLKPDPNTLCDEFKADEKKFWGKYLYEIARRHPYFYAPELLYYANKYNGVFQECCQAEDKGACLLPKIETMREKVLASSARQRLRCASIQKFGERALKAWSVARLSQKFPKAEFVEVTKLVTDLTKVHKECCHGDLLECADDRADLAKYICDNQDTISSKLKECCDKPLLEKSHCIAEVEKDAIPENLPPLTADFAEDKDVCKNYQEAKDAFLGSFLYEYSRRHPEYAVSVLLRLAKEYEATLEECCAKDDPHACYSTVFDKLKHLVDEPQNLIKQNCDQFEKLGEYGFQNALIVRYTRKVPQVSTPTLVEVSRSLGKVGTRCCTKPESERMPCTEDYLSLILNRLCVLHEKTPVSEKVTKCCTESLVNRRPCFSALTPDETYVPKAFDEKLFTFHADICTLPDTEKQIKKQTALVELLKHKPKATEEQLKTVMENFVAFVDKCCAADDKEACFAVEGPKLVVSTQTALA

Structure (SMILES) | composite z-score (Albumin (Bos taurus)) | composite Z-score [1] | composite z-score [2] | composite z-score [3] | composite z-score [4] | composite z-score [5] | composite z-score [6] | composite z-score (Sam68 (KHDRBS1)) | composite z-score [7] | composite z-score [8]
Cc1cc(C)c(C(O)C2C=CC3C(=O)N(c4ccccc4)C(=O)C3N2Nc2ccc(C#N)cc2)c(C)c1 (stereo not given) | 1.07 | 0.902 (inactive) | 0.0649 | 0.115 | 0.743 | 3.02 | 0.629 | 1.35 | -0.183 | 1.19
COc1cc2c(cc1OC)CN(C(=O)[C@@H]1[C@H]3C(=O)O[C@H](c4ccccc4)[C@H](c4ccccc4)N3[C@H](c3ccccc3OCCO)[C@@]13C(=O)Nc1ccc(C#CCNC(N)=O)cc13)CC2 | 0.301 | 0.545 (inactive) | 0.37 | -0.0251 | 0.377 | 2.65 | 1.15 | 1.31 | 0.981 | 1.11
COCCCNC(=O)[C@@]1(CCC(=O)OC(C)(C)C)N=C(c2ccc(OCCCO)cc2)O[C@H]1c1ccccc1CN=[N+]=[N-] | 0.642 | -0.371 (inactive) | 0.433 | 0.0716 | 0.577 | 3.34 | 1.53 | 1.26 | -0.105 | 0.8
COCCCNC(=O)[C@@]1(c2ccc([N+](=O)[O-])cc2)CC(=O)N(CC23CC4CC(CC(C4)C2)C3)[C@@H]1c1ccc(CO)cc1 | 0.197 | 0.324 (inactive) | 0.204 | -0.117 | 0.43 | 0.726 | 0.375 | 1.28 | 0.556 | 1.08
CC(C)C(O)C1C=CC2C(=O)N(c3ccccc3)C(=O)C2N1Nc1ccc(C#N)cc1 (stereo not given) | 1.03 | 2.09 (inactive) | 0.276 | 0.0883 | 0.842 | 2.73 | 0.997 | 1.26 | -0.387 | 1.19
CC(C)N1C(=O)c2ccccc2[C@@H](C(=O)NCCCN(C)C)[C@@H]1c1ccc(CO)cc1 | 0.955 | -0.109 (inactive) | -0.15 | 0.0364 | 0.901 | 0.82 | 0.0206 | 0.297 | -1.91 | 0.289
C=C(C(=O)CC[C@H](OC(C)=O)c1ccc(OCCO)cc1)C(C)C | 0.531 | 0.277 (inactive) | 0.0569 | -0.132 | 0.708 | 0.354 | 1.15 | 0.564 | 0.615 | 0.846
CCOC(=O)C1=CC[C@@H](c2ccccc2Cl)N(S(=O)(=O)c2ccc(C)cc2)C1 | 0.963 | 0.817 (inactive) | 0.0738 | 0.145 | 0.563 | 2.04 | 0.837 | 1.06 | -1.04 | 1.04
COc1cc(CO)ccc1OC(C)=O | 0.344 | 0.151 (inactive) | 0.262 | 0.0275 | 0.112 | 0.329 | 0.356 | 0.482 | 0.689 | 0.687
COC(=O)C[C@@H]1C[C@H](C)[C@]2(O1)C(=O)N(Cc1ccccc1)c1ccc(NC(C)=O)cc12 | -0.211 | -0.209 (inactive) | -0.116 | -0.185 | -0.153 | 0.117 | -0.0791 | -0.506 | 0.343 | 0.0104
COCCOC(=O)N1C(=O)[C@@]2(c3cc(C#CCC(C(=O)OC)C(=O)OC)ccc31)[C@H](c1ccc(O)cc1)N1[C@H](c3ccccc3)[C@H](c3ccccc3)OC(=O)[C@H]1[C@@H]2C(N)=O | 0.47 | 1.07 (inactive) | -0.0647 | 0.0232 | 0.438 | 1.2 | 0.647 | 1.31 | 0.778 | 0.859
CC(C)CNC(=O)[C@@]1(c2ccc([N+](=O)[O-])cc2)CC(=O)N(CC23CC4CC(CC(C4)C2)C3)[C@@H]1c1ccc(CO)cc1 | 0.152 | 0.0585 (inactive) | 0.157 | 0.014 | 0.523 | 1.42 | 1.15 | 1.04 | 0.201 | 0.73
O=C(CS)NCCCCCCNC(=O)[C@H]1C[C@H]2C(=O)NCC(=O)N2[C@H]1c1ccc(O)cc1 | -0.523 | 0.131 (inactive) | -0.25 | -0.14 | 0.696 | 0.677 | 0.621 | -0.272 | 0.129 | 0.336
CC(=O)NCCCC[C@@H]1NC(=O)[C@H]2C[C@@H](C(=O)NCCCCCC[N+](C)(C)C)[C@@H](c3cccc(OCCO)c3)N2C1=O | 0.0306 | 0.526 (inactive) | 0.15 | -0.106 | 0.607 | 1.19 | -0.165 | 1.04 | 1.45 | 0.904
C=C[C@H](C)[C@@H](O)c1ccc(O)c2ccccc12 | 0.841 | 0.681 (inactive) | -0.191 | 0.291 | 0.493 | 0.165 | 0.361 | -0.49 | 0.866 | -1.04
C=CCC(OC(C)=O)[C@@H]1[C@@H](N(Cc2ccc(-c3ccccc3)cc2)C(=O)Cc2ccc(OC)cc2)c2cc(OCCCO)ccc2N1C(=O)c1ccc2ccccc2n1 (stereo not given in full) | 0.0184 | 0.245 (inactive) | 0.0522 | -0.182 | 0.195 | 0.514 | 0.123 | -0.959 | 0.0504 | 0.177
C#CCN(C(/C=C/c1ccccc1)CO)C(C(=O)O)c1ccccc1 (stereo not given) | -0.56 | 0.535 (inactive) | -0.389 | -0.181 | -0.199 | -0.21 | -0.0599 | -1.12 | 0.0041 | 0.0529
CC(C)C[C@@H]1NC(=O)[C@H]2C[C@@H](C(=O)NCCCCCCNC(=O)CS)[C@@H](c3cccc(OCCO)c3)N2C1=O | -0.641 | 0.156 (inactive) | 0.0493 | -0.132 | 0.338 | 1.68 | 0.995 | 1.22 | 1.41 | 1.17
O=C1C[C@@](C(=O)NC2CC2)(c2ccc([N+](=O)[O-])cc2)[C@@H](c2ccc(CO)cc2)N1CC12CC3CC(CC(C3)C1)C2 | 0.374 | -0.172 (inactive) | -0.0236 | -0.0091 | 0.22 | 0.681 | -0.107 | 0.684 | -0.203 | 1
CCC[C@@H]1C=C(C(=O)O)[C@H](c2ccc(C)cc2)N1S(=O)(=O)c1ccc(C)cc1 | 0.972 | 0.102 (inactive) | 0.195 | 0.0029 | 0.799 | 2.71 | 0.738 | 1.33 | -0.802 | 0.757
CC(C)(C)OC(=O)CC[C@@]1(C(=O)O)N=C(c2ccc(OCCCO)cc2)O[C@@H]1c1ccccc1N=[N+]=[N-] | 0.933 | 0.0589 (inactive) | 0.39 | 0.0309 | 0.72 | 1.27 | 0.298 | 1.12 | -0.734 | 0.648
COc1cc2c(cc1O)C(C)N(Cc1cccc(OC(F)(F)F)c1)CC2 (stereo not given) | 0.986 | 0.414 (inactive) | -0.0204 | -0.0839 | 0.662 | 2.23 | 0.572 | 0.851 | -0.236 | 0.446
